Data reported in PubChem BioAssay AID1159580 (chemical genetic matrix, 2015).
Where “and” joins values, the source holds several entries; their conditions need not be identical. Equal entries are not always repeated. In all, about 5,500 compounds went through this assay and about 2,000 (36%) were called active. Not shown: some 18% with an inconclusive outcome. No stated cut-off is given here; in the data, active means normalized growth mostly below about 0.91 (no sharp cut-off); inconclusive means no clear call, values can overlap the other calls; inactive means mostly above about 0.92. The list shows a part of the results.

Assay: chemical genetic growth profiling, strain panel (AID 1159580);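 further: tested at 20 µM; growth read once vehicle control cultures reached saturation at 30 °C; 1 = growth at the plate median or of vehicle wells; lower values mean less growth of the strain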
Conditions: S. cerevisiae deletion strains, growth OD

Measured: normalized growth

C[C@H]1[C@H]2CCC3C4CC=C5C[C@@H](N(C)C)CC[C@]5(C)C4CC[C@@]32CN1C (stereo partly specified)
active: locus YDR392W, strain spt3, active compounds read low 0.551
inactive: locus YAL013W, strain DEP1, active compounds read low 0.994 | locus YAL021C, strain ccr4, active compounds read low 1.01 | locus YAL026C, strain drs2, active compounds read low 0.997 | locus YAL030W, strain snc1, active compounds read low 0.996 | locus YBL061C, strain skt5, active compounds read low 0.995 | locus YBR009C, strain hhf1, active compounds read low 0.95 | locus YBR021W, strain FUR4, active compounds read low 1 | locus YBR023C, strain chs3, active compounds read low 0.994 | locus YBR171W, strain sec66, active compounds read low 0.983 | locus YBR229C, strain ROT2, active compounds read low 0.956 | locus YBR231C, strain swc5, active compounds read low 0.972 | locus YBR279W, strain paf1, active compounds read low 0.994 | locus YCL011C, strain gbp2, active compounds read low 0.988 | locus YCL016C, strain dcc1, active compounds read low 0.986 | locus YCL029C, strain bik1, active compounds read low 0.988 | locus YCL061C, strain MRC1, active compounds read low 0.994 | locus YCL069W, strain vba3, active compounds read low 1 | locus YCR088W, strain abp1, active compounds read low 0.996 | locus YDL005C, strain med2, active compounds read low 0.992 | locus YDL035C, strain GPR1, active compounds read low 0.949 | locus YDL040C, strain nat1, active compounds read low 0.974 | locus YDL074C, strain BRE1, active compounds read low 1.01 | locus YDL101C, strain DUN1, active compounds read low 0.989 | locus YDL134C, strain PPH21, active compounds read low 0.958 | locus YDL185W, strain tfp1, active compounds read low 0.999 | locus YDL192W, strain arf1, active compounds read low 0.984 | locus YDR001C, strain nth1, active compounds read low 0.993 | locus YDR069C, strain doa4, active compounds read low 0.976 | locus YDR101C, strain arx1, active compounds read low 1.04 | locus YDR137W, strain rgp1, active compounds read low 0.994 | locus YDR150W, strain NUM1, active compounds read low 0.981 | locus YDR159W, strain sac3, active compounds read low 0.941 | locus YDR162C, strain NBP2, active compounds read low 0.989 | locus YDR195W, strain ref2 0.945 | locus YDR297W, strain sur2, active compounds read low 1 | locus YDR318W, strain mcm21, active compounds read low 0.957 | locus YDR334W, strain swr1, active compounds read low 0.996 | locus YDR335W, strain msn5, active compounds read low 0.992 | locus YDR388W, active compounds read low 0.984 | locus YDR502C, strain sam2, active compounds read low 0.977 | locus YEL003W, strain gim4, active compounds read low 0.994 | locus YEL037C, strain rad23, active compounds read low 0.999 | locus YEL061C, strain CIN8 (second series), active compounds read low 0.992 | locus YEL061C, strain CIN8, active compounds read low 0.991 | locus YER015W, strain faa2, active compounds read low 0.986 | locus YER016W, strain bim1, active compounds read low 0.988 | locus YER110C, active compounds read low 0.99 | locus YER111C, strain swi4, active compounds read low 0.992 | locus YER155C, strain BEM2 (second series), active compounds read low 0.867 | locus YER155C, strain BEM2, active compounds read low 0.999 | locus YER167W, strain BCK2, active compounds read low 0.999 | locus YFR010W, strain ubp6, active compounds read low 0.997 | locus YGL078C, strain dbp3, active compounds read low 0.996 | locus YGL086W, strain mad1, active compounds read low 1.02 | locus YGL167C, strain pmr1, active compounds read low 0.981 | locus YGL173C, strain kem1, active compounds read low 0.99 | locus YGL227W, strain vid30, active compounds read low 0.985 | locus YGL240W, strain doc1, active compounds read low 0.967 | locus YGL248W, strain PDE1, active compounds read low 0.965 | locus YGL253W, strain hxk2, active compounds read low 0.974 | locus YGR078C, strain PAC10, active compounds read low 0.981 | locus YGR135W, strain pre9, active compounds read low 0.968 | locus YGR252W, strain gcn5, active compounds read low 0.939 | locus YHR013C, strain ard1, active compounds read low 0.918 | locus YHR027C, strain rpn1, active compounds read low 0.997 | locus YHR030C, strain SLT2, active compounds read low 1 and 1.01 | locus YHR079C, strain IRE1 (second series), active compounds read low 0.996 | locus YHR079C, strain IRE1, active compounds read low 1.01 | locus YHR094C, strain hxt1, active compounds read low 0.975 | locus YHR129C, strain ARP1, active compounds read low 0.994 | locus YHR142W, strain chs7, active compounds read low 0.99 | locus YHR200W, strain rpn10, active compounds read low 0.986 | locus YIL066C, strain RNR3, active compounds read low 0.986 | locus YIL073C, strain SPO22, active compounds read low 0.957 | locus YIL125W, strain kgd1, active compounds read low 0.995 | locus YIR030C, strain dcg1, active compounds read low 0.999 | locus YJL092W, strain hpr5, active compounds read low 0.992 | locus YJL095W, strain BCK1 (second series), active compounds read low 0.991 | locus YJL095W, strain BCK1, active compounds read low 0.963 and 0.999 | locus YJL115W, strain asf1, active compounds read low 1 | locus YJL129C, strain trk1, active compounds read low 0.99 | locus YJL134W, strain LCB3, active compounds read low 0.993 | locus YJL154C, strain vps35, active compounds read low 1 | locus YJL164C, strain tpk1, active compounds read low 0.996 | locus YJL166W, strain qcr8, active compounds read low 0.986 | locus YJL168C, strain set2, active compounds read low 0.993 | locus YJL187C, strain SWE1 (second series), active compounds read low 0.98 | locus YJL187C, strain SWE1, active compounds read low 0.994 | locus YJR043C, strain POL32, active compounds read low 0.993 | locus YJR066W, strain TOR1, active compounds read low 0.958
